# Test results as given in PubChem BioAssay.
# The source made the active and inactive calls. Unless noted, the rule behind the calls is not given here.
# How the values were obtained:
# [1] = system: Wnt5a (protein binding on small-molecule microarray); assay: Wnt5a binders on small-molecule microarray, primary screen, biophysical, 635/667 nm fluorescence (AID 1142); conditions: 635 nm fluorescence, higher = more signal;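 note: fluorescence read at 667 nm with signal to noise per printed feature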
# [2] = cell viability in Huh7 cells, primary screen, cytotoxicity control for HCV replication inhibitor project, CellTiter-Glo luminescence, basal, 48 h (AID 1143); conditions: Huh7 HCV replicon, higher = more signal, called active from +8 up or from −8 down;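 note: Huh7 hepatoma cells carrying a hepatitis C replication reporter with no stimulus; test concentration not given here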
# [3] = P. aeruginosa biofilm formation inhibitors, primary screen, PAO1 strain, BacTiter-Glo luminescence, LB-PBS (AID 1144); conditions: 12 h, higher = more signal
# [4] = CREB reporter modulators without forskolin, primary screen, cell-based, PC12, CRE-LacZ reporter, unstimulated (AID 1145); conditions: no forskolin, luminescence, 4.5 h, higher = more signal, called active from +8 up or from −8 down
# [5] = CREB reporter modulators under forskolin, primary screen, cell-based, PC12, CRE-LacZ reporter, forskolin-stimulated (AID 1146); conditions: luminescence, 4.5 h, higher = more signal, called active from +8 up or from −8 down;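 note: PC12 cells with 6xCRE LacZ reporter stimulated by forskolin 10 µM; beta-galactosidase reporter signal reflecting CREB driven transcription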
# [6] = molecular target: Streptavidin (Streptomyces avidinii) (UniProt P22629); assay: streptavidin binders on small-molecule microarray, primary screen, artefact control for SMM compound annotation, biophysical, 635/667 nm fluorescence (AID 1147); conditions: streptavidin binding, higher = more signal;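 note: signal reflects streptavidin binding to arrayed compounds as a control protein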
# Chain of Streptavidin (Streptomyces avidinii) (P22629 whole entry, looked up): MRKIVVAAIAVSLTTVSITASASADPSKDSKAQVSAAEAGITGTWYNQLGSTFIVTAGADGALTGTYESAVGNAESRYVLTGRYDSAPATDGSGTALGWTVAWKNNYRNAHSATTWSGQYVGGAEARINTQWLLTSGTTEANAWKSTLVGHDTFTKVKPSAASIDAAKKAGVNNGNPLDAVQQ
# [7] = small-molecule binders of probe aInhba, primary screen, biochemical, small-molecule microarray, 635/667 nm fluorescence (AID 1148); conditions: higher = more signal;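 note: score merges 667nm spot fluorescence with signal-to-noise for antibody binding to printed compounds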
# Torsin-1A (Homo sapiens) [8] = molecular target: Torsin-1A (Homo sapiens) (UniProt O14656); assay: torsin A binders from cell lysate, primary screen, small-molecule microarray, wild-type, 635/667 nm (AID 1149); conditions: COS7 hTOR1A-WT lysate, 635 nm fluorescence, higher = more signal
# Chain of Torsin-1A (Homo sapiens) (O14656 whole entry, looked up): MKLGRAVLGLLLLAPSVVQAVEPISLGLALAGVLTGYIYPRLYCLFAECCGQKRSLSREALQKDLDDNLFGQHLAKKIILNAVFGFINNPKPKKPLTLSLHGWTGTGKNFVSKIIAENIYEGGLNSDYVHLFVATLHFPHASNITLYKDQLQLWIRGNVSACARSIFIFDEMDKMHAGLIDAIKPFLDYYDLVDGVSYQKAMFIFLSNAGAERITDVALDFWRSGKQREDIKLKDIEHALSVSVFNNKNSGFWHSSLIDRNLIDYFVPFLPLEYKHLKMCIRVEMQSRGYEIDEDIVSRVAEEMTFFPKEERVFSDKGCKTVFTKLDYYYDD
# Torsin-1A (Homo sapiens) [9] = molecular target: Torsin-1A (Homo sapiens) (UniProt O14656); assay: small-molecule binders of mutant TOR1A in lysate, primary screen, cell lysate, small-molecule microarray, COS7 lysate, 635/667 nm fluorescence (AID 1150); conditions: COS7 hTOR1A mutant lysate, 635 nm fluorescence, higher = more signal;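 note: score pools 667 nm emission and signal to noise measuring lysate protein binding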
# [10] = system: Sonic hedgehog protein (Shh); assay: small-molecule binders of Shh protein, primary screen, biochemical, small-molecule microarray, 635/667 nm fluorescence (AID 1151); conditions: small-molecule microarray binding, 635 nm fluorescence; higher = more signal;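 note: Shh protein binding to compounds spotted on small-molecule microarray slides; score combines spot fluorescence intensity with signal-to-noise across triplicate slides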
# [11] = E. coli DRC41 culture turbidity changes, primary screen, E. coli filamentation inducer project, strain DRC41, OD650, 48 h (AID 1152);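 note: E. coli MC1000 strain DRC41 lacking acrAB efflux pump and sulA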; conditions: E. coli DRC41 (acrAB sulA), higher = more signal, called active from +8 up or from −8 down
# [12] = small-molecule binders of probe aLefty1, primary screen, biochemical, small-molecule microarray, 635/667 nm fluorescence (AID 1153); conditions: higher = more signal;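 note: score merges spot fluorescence with signal-to-noise ratio from the scanned slide images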
# [13] = PSAC antagonists in infected red cells, primary screen, cell-based, P. falciparum Indochina, OD700, 1 h (AID 1154); conditions: P. falciparum Indochina infected RBC osmotic lysis, higher = more signal, called active from +8 up or from −8 down
# [14] = PSAC antagonists in infected red cells, primary screen, cell-based, P. falciparum Indochina, OD700, 2 h (AID 1155);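 note: lysis reports solute entry through the parasite surface anion channel PSAC; channel blockers reduce lysis of infected cells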; conditions: P. falciparum Indochina infected erythrocytes, osmotic lysis OD700; higher = more signal, called active from +8 up or from −8 down
# [15] = osmotic lysis modulators in infected erythrocytes, primary screen, PSAC antagonist project, cell-based, P. falciparum Indochina, OD700, 3 h (AID 1156); conditions: higher = more signal, called active from +8 up or from −8 down
# [16] = PSAC antagonists in infected red cells, primary screen, cell-based, P. falciparum Indochina, OD700, 18 h (AID 1157); conditions: P. falciparum Indochina infected erythrocytes, osmotic lysis OD700, 18 h; higher = more signal, called active from +8 up or from −8 down
# [17] = modulators of S6 phosphorylation in cells, primary screen, cell-based, A549, cytoblot, luminescence, serum-stimulated (AID 1158); conditions: A549 phospho-S6 cytoblot, 5 h, higher = more signal;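 note: serum-stimulated A549 lung adenocarcinoma cells; signal is phosphorylated S6 detected by cytoblot immunostaining with HRP secondary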
# [18] = molecular target: NADPH oxidase 2 (Homo sapiens) (UniProt P04839); assay: NOX2-dependent H2O2 signal modulators, primary screen, NOX inhibitor project, cell-based, HEK293-NOX2, PMA-stimulated, Amplex Red fluorescence (AID 1159); conditions: 45 min, higher = more signal, called active from +8 up or from −8 down; note: test concentration not given here
# Chain of NADPH oxidase 2 (Homo sapiens) (P04839 whole entry, looked up): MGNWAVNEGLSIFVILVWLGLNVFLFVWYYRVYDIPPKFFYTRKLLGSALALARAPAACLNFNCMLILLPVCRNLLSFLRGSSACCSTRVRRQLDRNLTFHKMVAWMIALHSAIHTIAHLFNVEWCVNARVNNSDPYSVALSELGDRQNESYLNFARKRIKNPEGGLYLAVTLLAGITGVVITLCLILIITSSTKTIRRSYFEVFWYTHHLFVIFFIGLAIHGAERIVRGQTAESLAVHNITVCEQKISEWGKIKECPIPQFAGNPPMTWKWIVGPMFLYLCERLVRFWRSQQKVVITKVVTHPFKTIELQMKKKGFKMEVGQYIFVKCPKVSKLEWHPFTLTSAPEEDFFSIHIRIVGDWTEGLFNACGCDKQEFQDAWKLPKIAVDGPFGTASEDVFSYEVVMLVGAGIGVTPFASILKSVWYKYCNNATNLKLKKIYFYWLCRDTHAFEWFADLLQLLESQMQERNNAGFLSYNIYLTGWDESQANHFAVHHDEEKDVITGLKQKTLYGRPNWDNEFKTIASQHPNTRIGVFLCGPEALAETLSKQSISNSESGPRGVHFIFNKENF
# [19] = molecular target: NADPH oxidase 4 (Homo sapiens) (UniProt Q9NPH5); assay: NOX4-dependent H2O2 signal modulators, primary screen, NOX inhibitor project, cell-based, HEK293-NOX4, tetracycline-induced, Amplex Red fluorescence (AID 1160); conditions: 45 min, higher = more signal, called active from +8 up or from −8 down
# Chain of NADPH oxidase 4 (Homo sapiens) (Q9NPH5 whole entry, looked up): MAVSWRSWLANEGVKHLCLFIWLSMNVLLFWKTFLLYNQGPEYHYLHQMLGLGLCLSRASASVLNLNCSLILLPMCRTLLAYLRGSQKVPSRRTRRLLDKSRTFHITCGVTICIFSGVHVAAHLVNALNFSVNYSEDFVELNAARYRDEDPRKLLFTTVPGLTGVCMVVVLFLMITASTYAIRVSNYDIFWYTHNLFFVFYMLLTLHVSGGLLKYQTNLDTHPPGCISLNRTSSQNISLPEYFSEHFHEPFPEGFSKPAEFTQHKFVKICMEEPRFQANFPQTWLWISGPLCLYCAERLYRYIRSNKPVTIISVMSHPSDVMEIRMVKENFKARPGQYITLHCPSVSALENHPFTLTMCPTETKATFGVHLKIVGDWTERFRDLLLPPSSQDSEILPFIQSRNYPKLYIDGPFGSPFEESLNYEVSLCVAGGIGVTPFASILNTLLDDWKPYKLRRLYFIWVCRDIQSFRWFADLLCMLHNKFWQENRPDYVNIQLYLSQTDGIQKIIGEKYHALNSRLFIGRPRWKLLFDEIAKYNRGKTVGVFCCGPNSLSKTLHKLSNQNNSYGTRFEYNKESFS
# [20] = molecular target: NADPH oxidase 5 (Homo sapiens) (UniProt Q96PH1); assay: NOX5-dependent H2O2 signal modulators, primary screen, NOX inhibitor project, cell-based, HEK293-NOX5, Amplex Red fluorescence (AID 1161); conditions: HEK293-NOX5, ionomycin, 45 min, higher = more signal
# Chain of NADPH oxidase 5 (Homo sapiens) (Q96PH1 whole entry, looked up): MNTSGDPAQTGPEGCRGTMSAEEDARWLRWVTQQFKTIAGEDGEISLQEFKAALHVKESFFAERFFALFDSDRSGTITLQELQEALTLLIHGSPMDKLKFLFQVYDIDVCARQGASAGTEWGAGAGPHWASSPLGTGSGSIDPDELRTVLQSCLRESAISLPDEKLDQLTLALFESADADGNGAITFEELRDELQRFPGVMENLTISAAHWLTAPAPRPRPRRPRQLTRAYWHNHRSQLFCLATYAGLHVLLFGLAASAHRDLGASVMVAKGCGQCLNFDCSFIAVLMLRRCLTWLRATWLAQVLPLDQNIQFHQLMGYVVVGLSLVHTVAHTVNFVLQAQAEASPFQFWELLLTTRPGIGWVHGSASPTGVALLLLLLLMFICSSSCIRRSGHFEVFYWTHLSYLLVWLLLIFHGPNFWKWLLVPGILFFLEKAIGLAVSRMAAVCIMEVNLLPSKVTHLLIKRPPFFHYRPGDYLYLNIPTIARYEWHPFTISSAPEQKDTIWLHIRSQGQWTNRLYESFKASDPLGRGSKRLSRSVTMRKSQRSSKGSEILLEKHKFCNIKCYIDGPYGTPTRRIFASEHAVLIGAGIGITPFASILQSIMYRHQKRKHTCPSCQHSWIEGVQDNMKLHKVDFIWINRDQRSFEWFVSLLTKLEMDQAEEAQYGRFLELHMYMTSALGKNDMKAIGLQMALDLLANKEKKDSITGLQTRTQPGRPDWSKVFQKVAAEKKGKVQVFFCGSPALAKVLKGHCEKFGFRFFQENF
SMILES,composite z-score [1],z-score [2],z-score [3],z-score [4],z-score [5],composite z-score [6],composite z-score [7],composite z-score (Torsin-1A (Homo sapiens) [8]),composite z-score (Torsin-1A (Homo sapiens) [9]),composite z-score [10],z-score [11],composite z-score [12],z-score [13],z-score [14],z-score [15],z-score [16],z-score [17],z-score [18],z-score [19],z-score [20]
COc1ccc(COC(=O)NN=C2C[C@@H](O)[C@@H](O)[C@@H]3[C@@H]4C(=O)N(C(C)(C)C)C(=O)[C@@H]4CC[C@@H]23)cc1,0.211,0.22 (inactive),0.224 (inactive),0.973 (inactive),0.384 (inactive),0.244,0.0086,0.385,1.47,0.612,0.244 (inactive),-0.328,0.339 (inactive),-0.039 (inactive),-0.609 (inactive),-0.0118 (inactive),1.14,-0.384 (inactive),0.808 (inactive),0.315
O=C1C2=CC[C@H]3C(=O)N(Cc4ccccc4)C(=O)[C@H]3[C@H]2[C@H](O)[C@@H]2O[C@H]12,-0.134,-6.84 (inactive),0.252 (inactive),0.518 (inactive),25 (active),-0.0955,-0.128,0.367,0.216,-0.575,-0.536 (inactive),-0.379,0.472 (inactive),0.147 (inactive),-0.178 (inactive),0.157 (inactive),-0.451,-1.41 (inactive),0.16 (inactive),0.44
C[C@@H]1C=CCC(=O)OC[C@H](C)C(=O)N[C@@H](Cc2ccccc2)C(=O)OC1,0.033,-3.11 (inactive),-1.23 (inactive),1.43 (inactive),-0.846 (inactive),-0.0535,-0.0736,0.519,0.59,0.638,-0.596 (inactive),-0.0287,0.296 (inactive),-0.506 (inactive),-0.307 (inactive),-1.2 (inactive),0.826,-0.348 (inactive),-0.928 (inactive),-0.396
CCOC(=O)[C@H](Cc1ccccc1)NC(=O)CCC1CC(OC(=O)NCc2cccc3ccccc23)CC2(CCCC(COC(=O)NCc3ccc4c(c3)OCO4)O2)O1 (stereo not given in full),0.123,-0.301 (inactive),-0.548 (inactive),-0.0767 (inactive),-0.0564 (inactive),-0.0007,-0.0762,0.0755,-0.497,0.466,1.21 (inactive),0.0686,0.509 (inactive),-0.255 (inactive),-0.336 (inactive),-0.12 (inactive),0.184,0.691 (inactive),0.538 (inactive),0.712
CC(C)[C@@H](OCc1ccccc1)[C@H](C)C=NOC[C@@H](O)[C@H]1O[C@@H]2OC(C)(C)O[C@@H]2[C@H]1O,0.332,0.226 (inactive),0.0464 (inactive),-0.408 (inactive),0.307 (inactive),1.61,-0.0695,0.298,0.284,0.587,-1.74 (inactive),-0.25,0.0248 (inactive),-0.211 (inactive),0.122 (inactive),0.124 (inactive),-0.898,1.09 (inactive),-1.94 (inactive),0.165
CC(C)=NOC[C@@H](O)[C@H]1O[C@@H]2OC(C)(C)O[C@@H]2[C@H]1O,-0.297,0.605 (inactive),0.503 (inactive),-0.473 (inactive),-0.476 (inactive),1.23,0.333,1.34,0.0837,0.785,0.269 (inactive),-0.0501,0.0289 (inactive),0.0612 (inactive),-0.0091 (inactive),0.269 (inactive),0.0226,-0.162 (inactive),-0.514 (inactive),0.0874
CC(=O)OC[C@H]1O[C@H](CC=NOC[C@@H](O)COCc2ccco2)C=C[C@@H]1OC(C)=O,0.364,0.0896 (inactive),-0.196 (inactive),-0.729 (inactive),0.25 (inactive),-0.436,-0.183,3.67,3.65,2.07,0.241 (inactive),0.0509,0.77 (inactive),-0.161 (inactive),0.482 (inactive),0.515 (inactive),0.0978,-0.431 (inactive),0.748 (inactive),0.0957
COc1ccc(COC(=O)NN=C2C[C@@H](O)[C@@H](O)[C@@H]3[C@@H]4C(=O)N(C5CCCCC5)C(=O)[C@@H]4CC[C@@H]23)cc1,0.0311,-0.252 (inactive),0.755 (inactive),2.32 (inactive),0.0868 (inactive),0.576,-0.0774,-0.367,0.223,-0.791,-0.83 (inactive),0.94,6.59 (inactive),1.25 (inactive),0.101 (inactive),0.622 (inactive),-0.185,-0.623 (inactive),-0.069 (inactive),0.391
CC[C@@H](c1ccccc1)n1c(=O)n2n(c1=O)[C@H]1[C@H](O)[C@@H]3O[C@@H]3C(=NOCc3ccccc3)[C@H]1CC2,0.0576,-3.91 (inactive),0.479 (inactive),0.248 (inactive),0.706 (inactive),0.347,-0.0131,0.106,0.223,1.05,-1.08 (inactive),0.0004,2.18 (inactive),0.0656 (inactive),1.1 (inactive),0.454 (inactive),0.3,1.55 (inactive),-0.989 (inactive),1.21
